Assay results published in PubChem BioAssay AID1159580 (chemical genetic matrix, 2015).
“And” between values parts separate entries of the source, which are not always exact repeats. Identical values can stand only once. About 2,000 (36%) of roughly 5,500 compounds were called active. Another 18% or so got no clear call; they are omitted. No stated cut-off is given here; in the data, active means normalized growth mostly below about 0.91 (no sharp cut-off); inconclusive means no clear call, values can overlap the other calls; inactive means mostly above about 0.92. Some of the results follow.

Assay: chemical genetic growth profiling, strain panel (AID 1159580);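 further: tested at 20 µM; growth read once vehicle control cultures reached saturation at 30 °C; 1 = growth at the plate median or of vehicle wells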
Details: S. cerevisiae deletion strains, growth OD

Measured: normalized growth

NC(=O)c1cccc(N)c1
inactive: locus YAL013W, strain DEP1, stronger effect = lower value 1 and 1.01 | locus YAL021C, strain ccr4, stronger effect = lower value 0.979 | locus YAL026C, strain drs2, stronger effect = lower value 0.97 | locus YAL030W, strain snc1, stronger effect = lower value 0.992 | locus YAL040C, strain CLN3, stronger effect = lower value 1 | locus YBL061C, strain skt5, stronger effect = lower value 0.977 | locus YBR009C, strain hhf1, stronger effect = lower value 0.998 | locus YBR021W, strain FUR4, stronger effect = lower value 0.968 | locus YBR023C, strain chs3, stronger effect = lower value 0.981 | locus YBR171W, strain sec66, stronger effect = lower value 0.962 | locus YBR229C, strain ROT2, stronger effect = lower value 1 | locus YBR231C, strain swc5, stronger effect = lower value 0.967 | locus YBR279W, strain paf1, stronger effect = lower value 0.99 | locus YCL011C, strain gbp2, stronger effect = lower value 0.957 | locus YCL016C, strain dcc1, stronger effect = lower value 0.988 | locus YCL029C, strain bik1, stronger effect = lower value 1 | locus YCL061C, strain MRC1 (second series), stronger effect = lower value 1 | locus YCL069W, strain vba3, stronger effect = lower value 0.962 | locus YCR088W, strain abp1, stronger effect = lower value 0.972 | locus YDL005C, strain med2, stronger effect = lower value 0.969 | locus YDL035C, strain GPR1, stronger effect = lower value 1 | locus YDL040C, strain nat1, stronger effect = lower value 0.988 | locus YDL074C, strain BRE1, stronger effect = lower value 1.01 | locus YDL101C, strain DUN1, stronger effect = lower value 1.01 | locus YDL134C, strain PPH21, stronger effect = lower value 0.999 | locus YDL185W, strain tfp1, stronger effect = lower value 1.01 | locus YDL192W, strain arf1, stronger effect = lower value 0.999 | locus YDR001C, strain nth1, stronger effect = lower value 0.979 | locus YDR069C, strain doa4, stronger effect = lower value 0.966 | locus YDR101C, strain arx1, stronger effect = lower value 0.987 | locus YDR137W, strain rgp1, stronger effect = lower value 0.976 | locus YDR150W, strain NUM1, stronger effect = lower value 1.01 | locus YDR159W, strain sac3, stronger effect = lower value 0.965 | locus YDR162C, strain NBP2, stronger effect = lower value 1 | locus YDR195W, strain ref2 0.958 | locus YDR297W, strain sur2, stronger effect = lower value 0.98 | locus YDR318W, strain mcm21, stronger effect = lower value 0.985 | locus YDR334W, strain swr1, stronger effect = lower value 0.96 | locus YDR335W, strain msn5, stronger effect = lower value 0.97 | locus YDR363W, strain ESC2, stronger effect = lower value 1 | locus YDR388W, stronger effect = lower value 0.993 | locus YDR392W, strain spt3, stronger effect = lower value 0.965 | locus YDR502C, strain sam2, stronger effect = lower value 1.01 | locus YEL003W, strain gim4, stronger effect = lower value 0.979 | locus YEL037C, strain rad23, stronger effect = lower value 0.969 | locus YEL061C, strain CIN8 (second series), stronger effect = lower value 0.954 | locus YEL061C, strain CIN8, stronger effect = lower value 1.01 | locus YER002W, strain NOP16, stronger effect = lower value 1.02 | locus YER015W, strain faa2, stronger effect = lower value 0.983 | locus YER016W, strain bim1, stronger effect = lower value 0.977 | locus YER110C, stronger effect = lower value 0.996 | locus YER111C, strain swi4, stronger effect = lower value 0.966 | locus YER155C, strain BEM2 (second series), stronger effect = lower value 0.965 | locus YER155C, strain BEM2, stronger effect = lower value 0.99 | locus YER167W, strain BCK2, stronger effect = lower value 1 | locus YFR010W, strain ubp6, stronger effect = lower value 0.968 | locus YGL078C, strain dbp3, stronger effect = lower value 1 | locus YGL086W, strain mad1, stronger effect = lower value 0.988 | locus YGL167C, strain pmr1, stronger effect = lower value 0.981 | locus YGL173C, strain kem1, stronger effect = lower value 0.984 | locus YGL227W, strain vid30, stronger effect = lower value 0.966 | locus YGL240W, strain doc1, stronger effect = lower value 0.969 | locus YGL248W, strain PDE1, stronger effect = lower value 1 | locus YGL253W, strain hxk2, stronger effect = lower value 0.963 | locus YGR078C, strain PAC10, stronger effect = lower value 1 and 1.05 | locus YGR135W, strain pre9, stronger effect = lower value 0.986 | locus YGR229C, strain SMI1, stronger effect = lower value 1.01 | locus YGR252W, strain gcn5, stronger effect = lower value 0.978 | locus YHR013C, strain ard1, stronger effect = lower value 0.972 | locus YHR027C, strain rpn1, stronger effect = lower value 0.974 | locus YHR030C, strain SLT2, stronger effect = lower value 1.01 | locus YHR079C, strain IRE1 (second series), stronger effect = lower value 0.994 | locus YHR094C, strain hxt1, stronger effect = lower value 0.998 | locus YHR129C, strain ARP1, stronger effect = lower value 1 | locus YHR142W, strain chs7, stronger effect = lower value 0.968 | locus YHR200W, strain rpn10, stronger effect = lower value 0.993 | locus YIL066C, strain RNR3, stronger effect = lower value 1 | locus YIL073C, strain SPO22, stronger effect = lower value 1.02 | locus YIL125W, strain kgd1, stronger effect = lower value 0.996 | locus YIR030C, strain dcg1, stronger effect = lower value 0.996 | locus YJL092W, strain hpr5, stronger effect = lower value 0.954 | locus YJL095W, strain BCK1 (second series), stronger effect = lower value 0.979 | locus YJL095W, strain BCK1, stronger effect = lower value 1 | locus YJL115W, strain asf1, stronger effect = lower value 0.966 | locus YJL129C, strain trk1, stronger effect = lower value 0.965 | locus YJL134W, strain LCB3, stronger effect = lower value 1 | locus YJL154C, strain vps35, stronger effect = lower value 0.979 | locus YJL164C, strain tpk1, stronger effect = lower value 1 | locus YJL166W, strain qcr8, stronger effect = lower value 1.01 | locus YJL168C, strain set2, stronger effect = lower value 0.99 | locus YJL187C, strain SWE1 (second series), stronger effect = lower value 1.01 | locus YJL187C, strain SWE1, stronger effect = lower value 0.968
